Sampled rows, rich in hits. Any-hit rate of the full collection: about 0.26%.
Bcl-B Bim block – inhibitors of Bim-Bcl-B binding, primary screen, biochemical, multiplexed, human Bcl-2 family. Bcl-2-like protein 10 (Homo sapiens), Q9HD36. bead-based flow cytometry, Bim peptide-Bcl-B binding. inhibition, % at 10 µM. 190,000 tested, 0.073% active. AID 951, 2007
PKD1 inh – inhibitors of human PKD1 kinase, biochemical, fluorescence polarization | PKD1 kinase fluorescence polarization assay | inhibition, % (no concentration beside the values) | 200,000 tested, 0.056% active | AID 797, 2007; in the data active = inhibition above about 50%
Bim-Bcl-W – inhibitors of Bim binding to Bcl-W, primary screen, biochemical, multiplexed, bead-based flow cytometry. inhibition, % at 10 µM. Bcl-2-like protein 2 (Homo sapiens), Q92843. Bim peptide-Bcl-W binding. 190,000 tested, 0.02% active;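 also: higher means less fluorescent Bim peptide bound to Bcl-W beads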
Bcl-2 Bim block – inhibitors of Bim-Bcl-2 binding, primary screen, biochemical, multiplexed, human Bcl-2 family; Apoptosis regulator Bcl-2 (Homo sapiens), P10415; Bead-based flow cytometry, Bim peptide-Bcl-2 binding; inhibition, % at 10 µM; 190,000 tested, 0.06% active; AID 950, 2007; in the data active = inhibition above about 40%
Target sequence (P10415 whole entry, looked up): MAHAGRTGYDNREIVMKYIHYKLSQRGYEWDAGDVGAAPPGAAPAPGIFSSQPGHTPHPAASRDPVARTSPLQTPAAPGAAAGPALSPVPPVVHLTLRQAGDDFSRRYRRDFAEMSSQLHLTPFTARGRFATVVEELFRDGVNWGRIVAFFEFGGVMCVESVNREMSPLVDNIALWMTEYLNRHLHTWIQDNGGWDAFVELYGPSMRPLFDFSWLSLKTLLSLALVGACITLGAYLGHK
Bcl-XL Bim block – inhibitors of Bim-Bcl-XL binding, primary screen, biochemical, multiplexed, bead flow cytometry, human Bcl-XL | inhibition, % at 10 µM | Bcl-2-like protein 1 (Homo sapiens), Q07817 | AID 1007, 2008 | Bim peptide-Bcl-XL binding, fluorescence | 190,000 tested, 0.04% active
Bim-Bfl-1 – inhibitors of Bim binding to Bfl-1, primary screen, biochemical, multiplexed, bead-based flow cytometry; Bim-Bfl-1 binding inhibition; inhibition, % at 10 µM; 190,000 tested, 0.12% active; AID 1008, 2008
Target sequence (Q16548 whole entry, looked up): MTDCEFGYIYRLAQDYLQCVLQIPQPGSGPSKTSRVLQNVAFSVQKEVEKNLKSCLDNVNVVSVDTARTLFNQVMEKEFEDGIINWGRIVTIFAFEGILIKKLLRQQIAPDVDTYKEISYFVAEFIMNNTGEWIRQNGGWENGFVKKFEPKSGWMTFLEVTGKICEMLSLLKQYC
Numbers stand for hits; 0 = inactive; - = not tested or not shown. Rule as the data show it, unless noted: active = inhibition above about 40%.

SMILES	Bcl-B Bim block	PKD1 inh	Bim-Bcl-W	Bcl-2 Bim block	Bcl-XL Bim block	Bim-Bfl-1
Oc1ccc(/C=N/Nc2nc(-c3ccc(Cl)cc3)cc(C(F)(F)F)n2)cc1	0	0	0	0	0	0
Cc1ccc(-c2cc(-c3ccc4c(c3)OCO4)c(C#N)c(N)n2)o1	0	0	0	0	0	0
N#Cc1cnn2c(-c3ccc(Cl)cc3Cl)ccnc12	0	0	0	0	0	0
O=C(c1cc(=O)c2ccccc2o1)N1CCN(c2cccc(Cl)c2)CC1	0	0	0	0	0	0
CCOc1ccc2oc(-c3ccccc3)c(C(=O)N3CCN(C)CC3)c2c1	0	0	0	0	0	0
CN(C)c1ncc(C2=C(Cl)C(=O)C(N3CCCC3)=C(Cl)C2=O)s1	46.0	0	83.0	70.0	48.0	92.0
CCOC(=O)C1CCCN(c2ncnc3c2cnn3-c2cccc(C)c2)C1 (configuration not stated)	0	0	0	0	46	47
Nc1cc(C(F)(F)F)ccc1Nc1ccccc1	0	0	0	0	0	0
COc1ccc(Oc2cc(C(F)(F)F)cnc2C(N)=O)cc1	0	0	0	0	0	0
Cc1cccc(C(=O)NN2S(=O)(=O)c3ccccc3S2(=O)=O)c1	0	0	0	0	0	0
O=C(OCC(=O)N1CCCC1)c1cccs1	0	0	0	0	0	0
CC(=O)c1cccc(N(CC(=O)O)S(C)(=O)=O)c1	0	0	0	0	0	0
O=C1C(Cl)=C(N2CCCCC2)C(=O)C(Cl)=C1c1cnc(N2CCCCC2)s1	52.0	0	85.0	69.0	49.0	91.0
COc1cc2[nH]c(=S)nc(NC3CCCC3)c2cc1OC	0	0	0	0	44.0	0
CC1(C)CC(=O)C(C=Nc2ccncc2)=C(O)C1	-	0	-	-	-	-
NC(=O)CSc1nnc(Cn2cnc3ccccc32)o1	0	0	0	0	0	65
COc1ccccc1C(=O)N=Nc1c(O)[nH]c2ccc([N+](=O)[O-])cc12	0	0	0	0	44.0	0
Cc1ccc(S(=O)(=O)NN2C(=O)c3ccccc3NC2C)cc1 (configuration not stated)	0	0	0	0	0	0
CC1=CC(=O)c2c(O)ccc(O)c2C1=O	0	0	45	0	0	66
CC(=O)c1ccc(NC(=O)CSc2nc(=O)cc(N)n2-c2ccccc2)cc1	0	0	0	0	0	0
CN1/C(=C\C(=O)Nc2ccc(Cl)cc2)C(C)(C)c2ccccc21	0	0	0	0	40	0
CCc1ccccc1NC(=O)CSc1nnc(Cn2cnc3ccccc32)o1	0	0	0	0	0	0
Cc1ccc(NC(=O)/C(=C\c2ccc([N+](=O)[O-])cc2)NC(=O)c2ccccc2)cc1	0	0	0	0	0	0
CSc1ccccc1C(=O)NCc1ccc(F)cc1	0	73.7	0	0	0	0
CC1N(C)c2cccc3cccc(c23)N1C	0	0	0	0	0	43.0
SMILES	Bcl-B Bim block	PKD1 inh	Bim-Bcl-W	Bcl-2 Bim block	Bcl-XL Bim block	Bim-Bfl-1
O=C(N/N=C/c1cccc(C(F)(F)F)c1)C1CCN(c2ncc(C(F)(F)F)cc2Cl)CC1	0	0	0	0	0	0
O=C(N/N=C/c1ccc(O)c(O)c1O)/C(=C/c1ccc([N+](=O)[O-])cc1)NC(=O)c1ccccc1	0	0	0	0	0	41.0
O=C(C[n+]1ccc(-c2nnc3n2CCC3)cc1)c1ccc(Cl)c(Cl)c1	43.0	0	0	0	0	0
c1coc(C2Nc3cccc4cccc(c34)N2)c1	0	0	0	0	0	42
C=CCNC(=O)COC(=O)c1cccnc1Nc1ccccc1F	0	0	0	0	0	0
NNC(=S)NCCc1ccccc1	0	0	0	0	0	0
CN(C1=C(NC(=O)c2ccccc2)C(=O)c2ccccc2C1=O)C1CCS(=O)(=O)C1 (configuration not stated)	0	0	0	0	0	0
COc1ccccc1NC(C)=O	0	0	0	0	0	0
CN(C)/C=C1\NC(=S)N(c2ccccc2)C1=O	0	0	0	0	0	0
O=C1c2ccccc2C(=O)N1c1cccc2cccnc12	0	0	0	0	0	40.0
COc1ccc2cc(CN(CCc3ccccc3)Cc3nnnn3CC3CCCO3)c(=O)[nH]c2c1 (configuration not stated)	0	0	0	0	42	44
Cc1ccc(NC(=O)C2CC(=O)N/C(=N/NC(=O)c3ccc(C)cc3)S2)cc1 (configuration not stated)	0	0	0	0	0	0
CN(C)c1ccc(NC2=C(Cl)C(=O)c3ccccc3C2=O)cc1	0	0	48	0	0	71
O=C1c2ccccc2-c2onc3ccc(N4CCCC4)c1c23	0	0	63.0	46.0	63.0	42.0
COC(=O)/C(=C/c1ccc(F)cc1)NC(C)=O	48	0	0	0	0	0
O=C(COC(=O)c1cccnc1Cl)Nc1cc(S(=O)(=O)N2CCCCC2)ccc1Cl	0	0	0	0	0	0
O=C(c1cc2ccccc2oc1=O)N(c1ccccc1)C1C=CS(=O)(=O)C1 (configuration not stated)	0	0	0	0	0	41
O=C1C(=O)c2ccc(-c3ccccc3)cc2-c2ccccc21	0	0	0	0	0	41
CC(C)Cc1cc(-c2ccco2)c(C#N)c(N)n1	93.0	0	0	90.0	0	73.0
O=C(CNC(=O)c1ccco1)NCC(=O)OCc1ccccc1Br	-	0	0	89	0	-
COc1ccc(Cl)cc1-n1c(C)cc(C=O)c1C	84	0	0	86	0	62
COc1c(F)c(F)c(C(=O)Nc2ccccc2N2CCN(C(=O)C(C)C)CC2)c(F)c1F	-	0	0	83	0	-
CCOC(=O)N1CCN(c2c(NCCc3ccccc3)c(=O)c2=O)CC1	0	0	0	0	0	0
O=C(c1cc(=O)c2ccccc2o1)N1CCN(c2ccccc2F)CC1	52	0	58	66	0	58
COc1ccc(N2CCN(C(CNS(C)(=O)=O)c3ccco3)CC2)cc1 (configuration not stated)	0	0	0	0	0	0
Brc1ccc2ncnc(Nc3ccc(N4CCOCC4)cc3)c2c1	48	0	0	0	0	0
O=C(COc1ccccc1)Nc1ccc2c(c1)Cc1cc(NC(=O)COc3ccccc3)ccc1-2	107	0	110	104	103	91

Screening results deposited in PubChem BioAssay by several laboratories.
